Experimental data reported in ChEMBL document CHEMBL1961873, “Compounds: GSK PKIS; Assays: Nanosyn kinase panel” (2012).

Key:
[1] = molecular target: Tyrosine-protein kinase CSK (Homo sapiens) (UniProt P41240); conditions: at 1 µM;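 also: each value is an averaged inhibition reading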
[2] = molecular target: T1, Discoidin domain-containing receptor 2 (Homo sapiens) (UniProt Q16832); conditions: at 0.1 µM
T1 sequence (whole entry): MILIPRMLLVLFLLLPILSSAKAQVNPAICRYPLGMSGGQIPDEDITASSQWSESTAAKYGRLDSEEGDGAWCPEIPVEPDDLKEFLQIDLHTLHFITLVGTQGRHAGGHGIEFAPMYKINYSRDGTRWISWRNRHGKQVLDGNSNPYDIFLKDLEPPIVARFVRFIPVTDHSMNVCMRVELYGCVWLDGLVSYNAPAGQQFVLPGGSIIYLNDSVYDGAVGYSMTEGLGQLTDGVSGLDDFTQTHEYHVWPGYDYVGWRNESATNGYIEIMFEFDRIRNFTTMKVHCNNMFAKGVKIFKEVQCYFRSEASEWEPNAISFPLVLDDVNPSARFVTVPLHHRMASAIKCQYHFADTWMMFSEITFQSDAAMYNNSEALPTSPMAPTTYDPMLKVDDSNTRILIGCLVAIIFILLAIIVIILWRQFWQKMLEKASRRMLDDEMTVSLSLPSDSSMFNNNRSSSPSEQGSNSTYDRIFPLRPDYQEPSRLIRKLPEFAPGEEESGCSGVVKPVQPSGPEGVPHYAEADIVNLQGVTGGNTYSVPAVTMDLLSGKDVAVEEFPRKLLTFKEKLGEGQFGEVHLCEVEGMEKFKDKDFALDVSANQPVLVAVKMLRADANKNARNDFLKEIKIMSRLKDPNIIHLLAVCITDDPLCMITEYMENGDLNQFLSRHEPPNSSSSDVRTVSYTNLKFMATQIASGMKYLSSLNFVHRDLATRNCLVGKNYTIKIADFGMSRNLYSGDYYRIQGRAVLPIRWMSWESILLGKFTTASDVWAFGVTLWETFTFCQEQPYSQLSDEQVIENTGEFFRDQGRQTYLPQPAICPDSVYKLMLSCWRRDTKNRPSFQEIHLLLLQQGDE

[3] = molecular target: T1, Discoidin domain-containing receptor 2 (Homo sapiens); conditions: at 1 µM
[4] = molecular target: Epidermal growth factor receptor (Homo sapiens) (UniProt P00533); conditions: at 0.1 µM
[5] = molecular target: Epidermal growth factor receptor (Homo sapiens) (UniProt P00533); conditions: at 1 µM
[6] = system: Epidermal growth factor receptor (Homo sapiens), P00533 [L858R]; conditions: at 0.1 µM
[7] = system: Epidermal growth factor receptor (Homo sapiens), P00533 [L858R]; conditions: at 1 µM
[8] = system: Epidermal growth factor receptor (Homo sapiens), P00533 [L861Q]; conditions: at 0.1 µM
[9] = system: Epidermal growth factor receptor (Homo sapiens), P00533 [L861Q]; conditions: at 1 µM
[10] = system: Epidermal growth factor receptor (Homo sapiens), P00533 [T790M]; conditions: at 0.1 µM
Sequence of Epidermal growth factor receptor (Homo sapiens), P00533 [T790M] (P00533 whole entry T790M): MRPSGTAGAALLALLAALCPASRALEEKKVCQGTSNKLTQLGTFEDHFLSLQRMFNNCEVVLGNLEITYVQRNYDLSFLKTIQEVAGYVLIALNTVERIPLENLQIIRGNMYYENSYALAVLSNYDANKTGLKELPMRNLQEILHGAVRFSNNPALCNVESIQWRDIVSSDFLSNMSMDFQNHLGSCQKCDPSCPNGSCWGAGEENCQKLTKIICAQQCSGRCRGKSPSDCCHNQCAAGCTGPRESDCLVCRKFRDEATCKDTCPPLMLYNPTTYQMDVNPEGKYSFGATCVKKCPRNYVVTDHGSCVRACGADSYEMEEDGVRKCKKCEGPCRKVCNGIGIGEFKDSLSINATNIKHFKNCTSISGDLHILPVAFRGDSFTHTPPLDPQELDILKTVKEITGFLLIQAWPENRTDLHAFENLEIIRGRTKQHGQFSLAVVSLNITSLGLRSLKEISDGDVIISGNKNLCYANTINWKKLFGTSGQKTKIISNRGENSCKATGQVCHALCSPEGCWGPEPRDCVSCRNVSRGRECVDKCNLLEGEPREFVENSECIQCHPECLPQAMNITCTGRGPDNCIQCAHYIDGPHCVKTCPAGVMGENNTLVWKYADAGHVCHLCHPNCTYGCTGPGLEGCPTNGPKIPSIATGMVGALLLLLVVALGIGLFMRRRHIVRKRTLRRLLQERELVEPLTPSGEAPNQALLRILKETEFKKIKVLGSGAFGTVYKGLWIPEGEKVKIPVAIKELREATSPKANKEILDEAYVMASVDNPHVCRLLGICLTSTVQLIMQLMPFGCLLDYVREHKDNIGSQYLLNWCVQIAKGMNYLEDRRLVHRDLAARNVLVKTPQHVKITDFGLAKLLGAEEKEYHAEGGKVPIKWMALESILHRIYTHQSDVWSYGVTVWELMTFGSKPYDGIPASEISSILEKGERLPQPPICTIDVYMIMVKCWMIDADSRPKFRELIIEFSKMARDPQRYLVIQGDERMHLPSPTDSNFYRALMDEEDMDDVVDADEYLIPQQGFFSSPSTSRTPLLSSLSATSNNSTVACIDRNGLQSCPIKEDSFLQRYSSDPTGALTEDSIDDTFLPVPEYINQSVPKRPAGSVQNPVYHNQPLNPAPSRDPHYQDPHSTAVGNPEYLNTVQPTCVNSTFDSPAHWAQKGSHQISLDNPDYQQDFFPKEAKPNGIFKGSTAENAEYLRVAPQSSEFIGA

Sequence of Epidermal growth factor receptor (Homo sapiens) (P00533 whole entry): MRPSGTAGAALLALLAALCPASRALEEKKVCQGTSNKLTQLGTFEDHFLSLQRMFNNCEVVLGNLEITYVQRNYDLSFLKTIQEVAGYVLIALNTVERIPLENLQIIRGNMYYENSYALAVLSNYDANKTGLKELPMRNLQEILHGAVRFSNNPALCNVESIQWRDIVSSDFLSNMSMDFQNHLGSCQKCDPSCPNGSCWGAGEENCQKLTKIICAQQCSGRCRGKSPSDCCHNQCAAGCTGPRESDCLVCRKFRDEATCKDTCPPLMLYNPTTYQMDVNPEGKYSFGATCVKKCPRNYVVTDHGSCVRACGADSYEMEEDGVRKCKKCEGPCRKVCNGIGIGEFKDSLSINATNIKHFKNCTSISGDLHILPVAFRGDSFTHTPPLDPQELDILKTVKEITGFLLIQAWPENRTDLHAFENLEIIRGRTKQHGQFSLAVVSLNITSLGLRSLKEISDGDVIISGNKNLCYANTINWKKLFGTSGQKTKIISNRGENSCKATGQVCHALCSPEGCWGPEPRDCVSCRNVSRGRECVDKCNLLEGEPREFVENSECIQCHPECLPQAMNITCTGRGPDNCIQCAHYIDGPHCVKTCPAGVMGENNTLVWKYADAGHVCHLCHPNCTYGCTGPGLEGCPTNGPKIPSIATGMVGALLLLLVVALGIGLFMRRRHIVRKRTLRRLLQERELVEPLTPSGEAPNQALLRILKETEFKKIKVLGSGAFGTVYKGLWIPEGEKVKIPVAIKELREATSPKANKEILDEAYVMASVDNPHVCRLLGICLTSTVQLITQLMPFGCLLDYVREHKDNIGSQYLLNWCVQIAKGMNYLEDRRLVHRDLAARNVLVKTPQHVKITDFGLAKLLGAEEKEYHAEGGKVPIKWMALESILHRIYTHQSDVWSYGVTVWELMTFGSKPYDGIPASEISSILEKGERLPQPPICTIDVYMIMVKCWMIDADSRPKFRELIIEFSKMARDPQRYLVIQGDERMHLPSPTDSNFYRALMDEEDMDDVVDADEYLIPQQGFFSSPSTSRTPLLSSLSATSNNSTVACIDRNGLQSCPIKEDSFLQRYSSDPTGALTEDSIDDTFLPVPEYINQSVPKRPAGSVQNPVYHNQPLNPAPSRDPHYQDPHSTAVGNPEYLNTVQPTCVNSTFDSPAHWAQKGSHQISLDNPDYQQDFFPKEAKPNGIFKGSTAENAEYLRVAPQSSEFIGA
Sequence of Epidermal growth factor receptor (Homo sapiens), P00533 [L858R] (P00533 whole entry L858R): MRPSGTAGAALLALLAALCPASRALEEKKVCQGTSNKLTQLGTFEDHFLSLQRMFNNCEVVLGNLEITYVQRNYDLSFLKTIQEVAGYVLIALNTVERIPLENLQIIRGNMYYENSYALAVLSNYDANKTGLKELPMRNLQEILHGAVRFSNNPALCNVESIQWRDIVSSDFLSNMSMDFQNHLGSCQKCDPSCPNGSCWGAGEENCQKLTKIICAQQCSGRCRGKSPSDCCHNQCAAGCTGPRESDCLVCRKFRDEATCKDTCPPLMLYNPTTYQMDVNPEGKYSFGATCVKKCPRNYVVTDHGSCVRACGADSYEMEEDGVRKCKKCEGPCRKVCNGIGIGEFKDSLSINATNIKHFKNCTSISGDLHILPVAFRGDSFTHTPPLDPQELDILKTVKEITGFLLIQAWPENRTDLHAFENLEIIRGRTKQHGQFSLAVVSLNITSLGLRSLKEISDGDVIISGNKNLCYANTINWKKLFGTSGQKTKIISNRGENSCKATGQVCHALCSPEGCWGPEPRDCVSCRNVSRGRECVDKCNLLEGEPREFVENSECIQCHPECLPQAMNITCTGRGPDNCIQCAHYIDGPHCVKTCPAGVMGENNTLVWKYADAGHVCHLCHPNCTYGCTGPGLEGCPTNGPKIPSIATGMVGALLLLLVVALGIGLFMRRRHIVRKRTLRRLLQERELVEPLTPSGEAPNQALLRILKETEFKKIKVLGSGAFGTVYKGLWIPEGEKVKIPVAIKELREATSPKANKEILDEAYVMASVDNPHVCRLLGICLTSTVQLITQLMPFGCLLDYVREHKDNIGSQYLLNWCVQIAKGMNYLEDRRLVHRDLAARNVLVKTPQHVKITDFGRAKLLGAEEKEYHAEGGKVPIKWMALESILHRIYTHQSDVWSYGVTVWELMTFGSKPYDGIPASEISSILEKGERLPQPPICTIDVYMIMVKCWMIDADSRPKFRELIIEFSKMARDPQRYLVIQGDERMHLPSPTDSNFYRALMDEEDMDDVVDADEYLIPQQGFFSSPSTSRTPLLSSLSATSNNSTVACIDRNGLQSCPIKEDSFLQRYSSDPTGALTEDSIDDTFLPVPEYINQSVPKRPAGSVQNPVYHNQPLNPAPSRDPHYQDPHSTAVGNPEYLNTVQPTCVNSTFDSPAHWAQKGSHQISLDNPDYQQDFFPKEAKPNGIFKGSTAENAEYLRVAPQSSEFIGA
Sequence of Tyrosine-protein kinase CSK (Homo sapiens) (P41240 2-450 limits assumed): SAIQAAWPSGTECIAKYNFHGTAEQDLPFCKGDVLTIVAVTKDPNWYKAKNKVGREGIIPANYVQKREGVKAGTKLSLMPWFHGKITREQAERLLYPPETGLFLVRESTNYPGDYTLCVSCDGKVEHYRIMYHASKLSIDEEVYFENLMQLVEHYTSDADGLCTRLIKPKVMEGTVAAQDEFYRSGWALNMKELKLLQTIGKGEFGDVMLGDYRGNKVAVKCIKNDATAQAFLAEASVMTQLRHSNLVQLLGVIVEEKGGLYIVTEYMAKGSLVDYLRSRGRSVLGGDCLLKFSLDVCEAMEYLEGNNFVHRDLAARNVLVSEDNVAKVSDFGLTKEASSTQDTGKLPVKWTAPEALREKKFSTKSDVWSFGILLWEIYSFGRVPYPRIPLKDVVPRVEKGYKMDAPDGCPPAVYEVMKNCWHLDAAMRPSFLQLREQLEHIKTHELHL

Structure (SMILES)	inhibition [1]	inhibition [2]	inhibition [3]	inhibition [4]	inhibition [5]	inhibition [6]	inhibition [7]	inhibition [8]	inhibition [9]	inhibition [10]
N#Cc1c(NC(=O)CN2CCOCC2)sc2c1CCCC2	3.68%	2.2%	2.97%	0.55%	-0.79%	3.01%	4.14%	3.34%	3.29%	3.11%
COc1cccc(-c2c[nH]c3c(N/N=C/c4ccncc4)ncnc23)c1	17.3%	3.82%	14.8%	7.02%	41.9%	30.4%	82.3%	8.35%	45.4%	1.02%
COc1ccc2[nH]c3c4[nH]c5ccc(OC)cc5c4c4c(c3c2c1)C(=O)NC4=O	9.75%	2.8%	16.8%	2.87%	23.3%	18.2%	64.8%	7.22%	21.2%	3.67%
Nc1nc(-c2ccc(F)cc2)c(-c2ccc3ncccc3n2)s1	5.38%	0.01%	-5.99%	2.98%	21.7%	13.1%	60.5%	6.11%	22.4%	1.84%
CCCN1CCC(c2ccc(Nc3nc(Nc4cc(F)ccc4C(N)=O)c4cc[nH]c4n3)c(OC)c2)CC1	6.03%	0.6%	3.39%	8.69%	40.3%	5.44%	46.4%	6.31%	28.4%	30.4%
CCn1cc(-c2ccnc3[nH]ccc23)c(-c2cccc(NC(=O)Nc3ccc(OCc4ccccc4)cc3)c2)n1	2.9%	2.59%	21%	-1.36%	2.86%	-3.83%	-3.23%	-1.65%	2.37%	-1.87%
CC1=C(C(=O)Nc2cc(Cl)c3[nH]ncc3c2)C(c2ccc(C(F)(F)F)cc2)CC(=O)N1 (stereo unspecified)	2.47%	1.75%	1.35%	-1.31%	5.03%	2.16%	7.45%	2.03%	2.45%	1.57%
NS(=O)(=O)c1ccc(N/N=C2\C(=O)Nc3ccc4ncccc4c32)cc1	9.03%	0.92%	6.09%	0.87%	6.7%	1.35%	2.75%	1.5%	-1.33%	1.15%
CN1CCC(n2cnc(-c3ccc(F)cc3)c2-c2ccnc(N)n2)CC1	1.95%	0.93%	1.6%	5.7%	12.2%	3.61%	16.5%	1.43%	6.75%	-0.02%
CCn1c(-c2nonc2N)nc2c(C#CC(C)(C)O)ncc(OC3CCNCC3)c21	1.26%	0.94%	1.03%	1.89%	3.18%	-0.6%	2.18%	-0.91%	-0.16%	-0.25%
CN1CCC(n2cnc(-c3ccc(F)cc3)c2-c2ccnc(Nc3ccccc3)n2)CC1	6.08%	-0.08%	0.85%	9.04%	46.6%	37%	84.8%	9.58%	51.3%	1.19%
N#Cc1c(NC(=O)c2ccc(F)cc2)sc2c1CCCC2	0.65%	0.36%	-0.2%	0.63%	1.78%	0.66%	2.49%	-0.06%	-1.78%	-0.49%
Nc1ncc(-c2cccc(S(N)(=O)=O)c2)c2scc(-c3ccc(F)c(Cl)c3)c12	73.3%	2.61%	11.2%	0.5%	14.2%	5.06%	23.1%	5.17%	10.2%	3.18%
CCNC(=O)O[C@H]1CN[C@H](C#Cc2cc3ncnc(Nc4ccc(OCc5cccc(F)c5)c(Cl)c4)c3s2)C1	7.41%	2.66%	1.39%	86.6%	98%	32.5%	81%	37.6%	67%	2.9%
CNC(=O)c1cc(-c2ccc(F)cc2)cc(-c2ccc(S(=O)(=O)N3CCCC3)cc2)c1N	2.28%	1.09%	1.38%	5.94%	6.92%	0.45%	5.35%	2.56%	4.86%	0.67%
c1ccc(-c2nc3n(c2-c2ccc4c(c2)OCO4)CCC3)nc1	1.76%	0.99%	0.78%	1.53%	0.21%	0.88%	-1.2%	0.86%	1.07%	0.12%
CNC(=O)c1cncc(/C=C/c2ccccc2Cl)c1	6%	-0.31%	6.62%	2.35%	6.18%	1.57%	10.9%	1.06%	7.25%	-0.23%

Structure (SMILES)	inhibition [1]	inhibition [2]	inhibition [3]	inhibition [4]	inhibition [5]	inhibition [6]	inhibition [7]	inhibition [8]	inhibition [9]	inhibition [10]
CC(=O)Nc1cccc(C#Cc2cncnc2Nc2ccc(OCc3cccc(F)c3)c(Cl)c2)c1	-1.85%	4.51%	7.91%	–	–	–	–	–	–	–
O=C(Nc1n[nH]c2cc(-c3ccc(F)cc3)ccc12)C1CC1	5.61%	2.28%	1.71%	-1.79%	4.27%	0.24%	4.19%	1.33%	2.33%	1.54%
CCn1c(-c2nonc2N)nc2cnc(Oc3cccc(NC(=O)c4ccc(N(C)C)cc4)c3)cc21	-0.54%	1.4%	1.45%	2.76%	1.68%	1.49%	1.2%	1.12%	-0.57%	0.09%
COC(=O)Nc1nc2ccc(Oc3ccc(NC(=O)Nc4cccc(Cl)c4)cc3)cc2[nH]1	5.95%	84.2%	85.2%	3.42%	7.64%	-0.65%	2.43%	-0.21%	-0.8%	-1.18%
CS(=O)(=O)CCNCc1coc(-c2ccc3ncnc(Nc4ccc(OCc5ccccc5)cc4)c3c2)c1	5.24%	1.75%	1.8%	80.3%	92.2%	30.6%	82.5%	39.1%	76%	2.61%
CC(C)(CO)CNC(=O)c1ccc2c(c1)/C(=N/Nc1ccc(S(N)(=O)=O)cc1)C(=O)N2	-0.3%	-1.82%	3.39%	5.33%	5.03%	-3.09%	-0.53%	-0.63%	-0.88%	-1.56%
Fc1ccc(-c2nn3ncccc3c2-c2ccnc(Nc3ccc4c(c3)OCCO4)n2)cc1	12.4%	37.2%	82.5%	59.5%	82.1%	88.3%	98.4%	63.6%	89.5%	15.3%
Cc1cccc(Nc2ncc(-c3ccccc3)o2)c1	0.89%	0.22%	0.44%	2.11%	2.82%	0.79%	2.98%	-0.45%	1.8%	0.73%
CCn1c(-c2nonc2N)nc2c(C#CC(C)(C)O)nc(OC[C@H](N)c3ccccc3)cc21	2.13%	1.12%	1.65%	2.01%	13.4%	1.93%	1.86%	-0.13%	2.36%	1.22%
COc1ccc(-c2oc3ncnc(N)c3c2-c2ccc(NC(=O)Nc3cc(C(F)(F)F)ccc3F)cc2)cc1	61%	56.3%	87.3%	2.43%	2.22%	3.73%	6.19%	4.81%	7.85%	1.19%
CC(C)COC(=O)c1ccc2c(c1)/C(=C/Nc1ccc(S(N)(=O)=O)cc1)C(=O)N2	-1.85%	-1.05%	2.05%	1.64%	4.58%	-0.29%	0.49%	-1.62%	-0.46%	-1.76%
COC(=O)Nc1nc2ccc(S(=O)(=O)c3ccc(NC(=O)Nc4cc(C(F)(F)F)ccc4F)cc3)cc2[nH]1	-1.83%	10.3%	62.7%	0.69%	7.04%	-0.69%	1.58%	0.81%	2.11%	2.47%
Nc1nc(-c2cccc(Cl)c2)c(-c2ccc3ncccc3n2)s1	6.75%	-0.28%	-6.1%	0.13%	6.93%	0.4%	15.8%	3.07%	10.1%	3.5%
CCN(CC)S(=O)(=O)c1ccc(OC)c(Nc2ncc(-c3ccccc3)o2)c1	5.35%	7.09%	17.5%	3.51%	3.96%	4.33%	11.6%	3.42%	2.22%	1.36%
Fc1ccc(-c2nn3ccccc3c2-c2ccncc2)cc1	2.22%	1.72%	5.54%	–	–	–	–	–	–	–
COc1ccc(CNC(=O)c2ccc(-c3cc(-c4nnc(C)o4)ccc3C)cc2)cc1	6.32%	4.36%	4.67%	2.84%	4.15%	0.12%	8.38%	1.79%	7.03%	1.31%
COc1cc(Nc2nccc(Nc3ccc4c(C)n[nH]c4c3)n2)cc(OC)c1OC	67.9%	9.87%	43.1%	8%	22.2%	3.36%	29.9%	2.9%	15.6%	1.4%
